According to PubChem BioAssay AID624287 (National Center for Advancing Translational Sciences (NCATS), 2012):
Screen size: about 340,000 compounds; about 420 (0.12%) were called active. Inconclusive results (about 10%) are left out. The sample holds actives, similar compounds and a random draw of the others, so the mix is not that of the screen. A number with no mark means an inactive call. The call rests on the fitted dose curve; in most records, active means well fitted activation curve with a large enough effect; inconclusive means small, poorly fitted or top-dose-only effect, or another doubt; inactive means no such curve, though single readings can be large or run the other way; cell line not stated here.
Potency means the concentration at half of the fitted maximal effect.

Assay: qHTS for Agonist of gsp, the Etiologic Mutation Responsible for Fibrous Dysplasia/McCune-Albright Syndrome: qHTS; further: nearly all actives have a fitted effect of over 60% in size;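 on activation (cAMP increase): phosphodiesterase inhibitor Ro 20-1724 added with compounds to block cAMP breakdown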
Conditions: gsp mutant cells, cAMP HTRF, 30 min; series mostly up to 76.9 µM; activation (cAMP increase): at the top concentration
Source text: McCune-Albright syndrome (MAS) is a rare disease caused by somatic mutations in Gsgsp), a widely expressed protein central in signal transduction from G-coupled protein receptors (GPCRs). The disease symptoms are diverse, owing to the fact that the patients are mosaics with varying degrees of tissue involvement. Greater than 90% of the mutations in Gs in MAS occur at the R201 position and are equally divided between R201H and R201C. The R201 residue is central in the intrinsic GTPase activity of Gs and the H and C mutations lead to loss of, or impairment of, the GTPase activity. The intrinsic GTPase activity is necessary to terminate the interaction between Gs and adenylate cyclase, and to terminate the cAMP-mediated signaling of the given GPCR pathway. Thus, these activating mutations lead to ligand-independent activation of GPCR pathways. The tissue phenotype is determined by the role of Gs in the function of a given cell, and excess Gs/cAMP signaling in that cell. For example, pituitary somatotrophs overproduce growth hormone in a growth hormone releasing hormone-independent fashion, and gigantism/acromegaly ensues. Skeletal stem cells in the bone marrow behave as if they are under constant parathyroid hormone stimulation and fail to differentiate into osteoblasts and osteocytes, and proliferate as immature osteogenic cells and lead to the marrow fibrosis of fibrous dysplasia of bone. The goal of this project is to identify molecules with stimulatory activity at gsp mutations that will not only allow for in-depth study of the underlying molecular and cellular pathophysiology, but also serve as compounds from which drugs to treat FD/MAS can be developed NIH Chemical Genomics Center [NCGC] NIH Molecular Libraries Probe Centers Network [MLPCN] MLPCN Grant: IRP-FT-DE-2011-01 Assay Submitter (PI): Michael Collins, NIDCR
1.#Seed 2000 cells/well in 6 ul DMEM 10% FBS, 1% Pen/Strep, 0.5 mg/ml G418 2.#Incubate 16-24 hr at 37C, 5% CO2, 95% humidity 3.#Aspirate leaving 1 ul residual volume 4.#Dispense 5 ul/well DPBS + 1 mM CaCl2, 0.5 mM MgCl2, 0.05% BSA, 0.005% Tween 20 5.#Aspirate leaving 2 ul residual volume 6.#Dispense 23 nl/well compounds in DMSO 7.#Dispense 1 ul/well 300 uM Ro-20174 in DMEM 10% FBS 8.#Incubate 30 min at 37C, 5% CO2, 95% humidity 9.#Dispense 1.5 ul/well HTRF reagent: cAMP-d2 in lysis buffer 10.#Dispense 1.5 ul/well HTRF reagent: anti-cAMP antibody-K in lysis buffer 11.#Incubate 30 min at room temperature 12.#Detect HTRF signal using EnVision plate reader
For `CSc1ncccc1C(=O)N1CCCC(Nc2ccc(F)c(F)c2)C1` (stereo not drawn), the “activation (cAMP increase)” value was 16.5%. With `COc1ccc(C(=O)NC(C)CCc2ccccc2)c(OC)c1` (stereo not drawn) the “activation (cAMP increase)” value was 17.8%. In the case of `O=C(N=C1SC2CS(=O)(=O)CC2N1Cc1ccccc1)c1ccccc1` (stereo not drawn), the “activation (cAMP increase)” value is reported as -12.8%. Compound `CC1C(C)N(C(=O)CCl)c2ccccc2N1C(=O)CCl` (stereo not drawn) has an activation (cAMP increase) of -0.561% [at 15.4 µM]. With `O=S1(=O)CCN(C2CCCCCCCCCCC2)CC1` the “activation (cAMP increase)” value was -79.5%. In the case of `CC(C)n1ncc2c(C(=O)N3CCN(Cc4cccs4)CC3)cc(C3CC3)nc21`, the “activation (cAMP increase)” value is reported as 7.9%. With `O=C(Nc1ccc(S(=O)(=O)Nc2ncccn2)cc1)c1cncc(Br)c1` the “activation (cAMP increase)” value was -25.9%. For `Cc1ccc(CCNC(=O)CN2C(=O)CSc3ccc(S(=O)(=O)N4CCOCC4)cc32)cc1`, the “activation (cAMP increase)” value was -42.1%. With `O=S(=O)(c1cccc(C(F)(F)F)c1)N1c2ccccc2-n2cccc2C1c1cccnc1` (stereo not drawn) the “activation (cAMP increase)” value was -23.7%. In the case of `O=C1OCCC1=COCCCCOC=C1CCOC1=O`, the “activation (cAMP increase)” value is reported as -17.1%. In the case of `Cn1c(=O)c2cn(-c3cccc4ccccc34)cc2n(C)c1=O`, the activation (cAMP increase) is reported as -9.96% [at 15.4 µM]. With `Cc1ccc(Cc2c(-c3ccc(C)cc3)nc3c4ccccc4ccn23)cc1` the “activation (cAMP increase)” value was -39.7%. In the case of `CCOc1ncccc1C(=O)Nc1ccc2c(c1)OCCO2`, the “activation (cAMP increase)” value is reported as 13.9%. In the case of `COCCn1c(SCC(=O)Nc2ccc(F)cc2F)nc2c(c1=O)SCC2`, the “activation (cAMP increase)” value is reported as -23.6%. For `Cc1ccc(-c2ccc(CN3C(C(C)C)C(=O)N(Cc4cn(CCC5OCCO5)nn4)CCS3(=O)=O)cc2)cc1` (stereo not drawn), the “activation (cAMP increase)” value was -37.6%. With `COc1ccc(C(=O)NC2=NCCS2)c(OC)c1` the “activation (cAMP increase)” value was -28.3%. In the case of `Cc1cccn2c(=O)c3cc(C#N)c(=O)n(CCCN4CCOCC4)c3nc12`, the Potency is reported as 20 µM (active). In the case of `CCCc1c(C)nc2scc(-c3ccc(Cl)cc3)n2c1=O`, the “activation (cAMP increase)” value is reported as 4.2%. For `CC(OC(=O)c1ccc(NC(=O)CC#N)cc1)C(=O)Nc1ccc(S(=O)(=O)N2CCCC2)cc1` (stereo not drawn), the “activation (cAMP increase)” value was -14.8%. In the case of `COc1ccc(S(=O)(=O)N(C)C)cc1NC(=O)COC(=O)c1n[nH]c2ccccc12`, the “activation (cAMP increase)” value is reported as -50%. In the case of `Cc1onc(-c2ccccc2)c1-c1nnc(COC(=O)c2ccc(N(C)C)cc2)o1`, the “activation (cAMP increase)” value is reported as -1.6%. In the case of `O=C(CSc1ccc(Cl)cc1)NC1CC1`, the “activation (cAMP increase)” value is reported as -72.4%. In the case of `O=C1CC[C@@H](C(=O)N2CSC[C@@H]2C(=O)Nc2ccc(C(F)(F)F)cc2)N1`, the “activation (cAMP increase)” value is reported as -72.2%. With `CC1(C2CC2)NC(=O)N(CC(=O)N2CCN(c3ccccc3F)CC2)C1=O` (stereo not drawn) the “activation (cAMP increase)” value was 0.197%. In the case of `Cc1ccc(S(=O)(=O)N2C[C@H]3n4c(=O)ccc(=O)n4C[C@H](OC(=O)NC4CCCC4)[C@@]3(O)C2)cc1`, the “activation (cAMP increase)” value is reported as 14.3%. For `OCCC1CN(Cc2ccc3nsnc3c2)CCN1C1CCCC1` (stereo not drawn), the “activation (cAMP increase)” value was 49.4%. With `COc1ccc(CN2C[C@H]3CON(C)[C@H]3C[C@H]2c2ccc(-c3cccc(F)c3)cc2)cc1` the “activation (cAMP increase)” value was -69.9%. In the case of `CC1=C(C(=O)N(C)C)CC(CC(=O)NCCN2CCOCC2)C(=O)N1Cc1ccccc1` (stereo not drawn), the “activation (cAMP increase)” value is reported as -32.8%. For `COc1cccc(NC(=O)CN(C)C(=O)c2cc(Cl)nc3ccccc23)c1`, the “activation (cAMP increase)” value was -159%. With `COC(=O)c1ccccc1N=NNc1ccc([N+](=O)[O-])cc1` the “activation (cAMP increase)” value was -6.79%. With `Cc1ccc([C@H]2N[C@]3(CCCN(CC4CCCCC4)C3=O)[C@H]3C(=O)N(Cc4ccccc4)C(=O)[C@@H]23)cc1` the “activation (cAMP increase)” value was 0.257%. In the case of `COc1ccc2c(c1)CCCO[C@]21O[C@H](CCO)C[C@H](O)[C@H]1O`, the “activation (cAMP increase)” value is reported as -64.1%. In the case of `O=C(c1ccc(CS(=O)Cc2ccccc2Cl)o1)N1CCN(c2ccccc2)CC1` (stereo not drawn), the “activation (cAMP increase)” value is reported as -29.9%. With `COc1cc2c(cc1OC)CN(C(C)C(=O)Nc1cccc(S(=O)(=O)N3CCOCC3)c1)CC2` (stereo not drawn) the Potency was 10 µM (active). In the case of `CN(c1ccccc1)S(=O)(=O)c1ccc(C(=O)NCc2cccnc2)cc1`, the “activation (cAMP increase)” value is reported as -7.68%. For `Cn1c(=O)c2c(SCC(=O)NCC3CCCO3)nc(CC(C)(C)C)nc2n(C)c1=O` (stereo not drawn), the Potency was 14.1 µM (active). For `COc1cccc(OCC(=O)NCCS(=O)(=O)N2CCN(c3ccccc3)CC2)c1`, the “activation (cAMP increase)” value was -6.99%. For `CN(C(=O)COC(=O)Cn1cnc2c1c(=O)n(C)c(=O)n2C)C1(C#N)CCCCC1`, the Potency was 28.2 µM (active). For `CCCCCCNC(=O)O[C@H]1CN(C(=O)OC(C)C)N(C(=O)OC(C)C)[C@@H]2CN(S(=O)(=O)c3ccc(C)cc3)C[C@]12O`, the “activation (cAMP increase)” value was 0.103%. For `CC(Sc1ccc(S(=O)(=O)N2CCN(C)CC2)cn1)C(=O)NC1CCCC(C)C1C` (stereo not drawn), the “activation (cAMP increase)” value was -21.5%. In the case of `CCN(CC)C(=O)C1=C(C)N(Cc2ccccc2)C(=O)C(CC(=O)NC(c2ccccc2)c2ccccc2)C1` (stereo not drawn), the “activation (cAMP increase)” value is reported as -6.51%. In the case of `OCCC1CN(Cc2ccc3nsnc3c2)CCN1C1CCCCC1` (stereo not drawn), the “activation (cAMP increase)” value is reported as 19.4%. With `O=Nc1c(O)cc(O)c2ccccc12` the “activation (cAMP increase)” value was -21.6%. With `COCOCCn1cc(CN2CCS(=O)(=O)N(Cc3ccc(-c4ccc(OC)cc4)cc3)C(CC(C)C)C2=O)nn1` (stereo not drawn) the “activation (cAMP increase)” value was -115%. In the case of `CCCCCCn1c(=O)n2n(c1=O)C[C@]1(OC(=O)NCc3ccc(OC)c(OC)c3)CN(S(=O)(=O)c3ccc(C)cc3)C[C@]1(O)C2`, the “activation (cAMP increase)” value is reported as -93.1%. For `CSc1ncnc2c1ncn2CCCNCc1ccco1`, the “activation (cAMP increase)” value was -74.7%. For `O=C(c1ncn2c1c(=O)[nH]c1ccccc12)N1CCc2ccccc2C1`, the “activation (cAMP increase)” value was -20.5%. In the case of `Cc1ccc(-c2ccc(C3=CC(=O)CC(C)(C)C3=O)cc2)cc1`, the “activation (cAMP increase)” value is reported as -42%.
